SMILES strings stand for the structures. The source made the active and inactive calls.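 The calls were made as follows: active = cells show a rise in impedance after compound treatment, with no numeric cutoff stated; inactive = no rise in impedance seen.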

Sequence of Relaxin receptor 1 (Homo sapiens) (Q9HBX9 whole entry, looked up): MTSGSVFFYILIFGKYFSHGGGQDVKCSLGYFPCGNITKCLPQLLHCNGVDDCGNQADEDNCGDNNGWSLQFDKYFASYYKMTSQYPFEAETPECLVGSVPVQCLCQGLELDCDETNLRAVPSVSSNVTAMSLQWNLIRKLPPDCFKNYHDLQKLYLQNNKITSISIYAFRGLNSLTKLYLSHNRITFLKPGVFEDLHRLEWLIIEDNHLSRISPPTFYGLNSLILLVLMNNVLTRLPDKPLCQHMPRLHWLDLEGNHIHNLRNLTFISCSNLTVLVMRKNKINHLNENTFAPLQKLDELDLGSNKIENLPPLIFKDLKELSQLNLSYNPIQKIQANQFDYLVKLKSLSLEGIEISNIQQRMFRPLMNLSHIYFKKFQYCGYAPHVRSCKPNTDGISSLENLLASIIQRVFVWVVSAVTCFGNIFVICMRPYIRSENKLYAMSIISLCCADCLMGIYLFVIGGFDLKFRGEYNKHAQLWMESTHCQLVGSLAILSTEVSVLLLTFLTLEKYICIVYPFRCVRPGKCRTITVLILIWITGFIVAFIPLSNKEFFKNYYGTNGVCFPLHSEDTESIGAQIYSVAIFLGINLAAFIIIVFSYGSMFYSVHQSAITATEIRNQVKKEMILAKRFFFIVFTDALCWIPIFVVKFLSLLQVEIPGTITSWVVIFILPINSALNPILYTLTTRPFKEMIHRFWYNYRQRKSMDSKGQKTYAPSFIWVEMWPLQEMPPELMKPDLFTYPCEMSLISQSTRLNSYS

For this assay, the target named is Relaxin receptor 1 (Homo sapiens) (UniProt Q9HBX9). Briefly: qHTS Assay for Agonists of the Relaxin Receptor RXFP1: Cell Impedance. The settings on record: HEK293-RXFP1 cell impedance, xCELLigence, 500 nM time course; at 0.5 µM; active compounds read high. From the text:
The relaxin hormone is involved in the variety of biological functions in normal tissues and diseases. The role of relaxin is well-established in female reproduction and parturition, mammary gland and endometrial development, maintenance of myometrial quiescence during pregnancy. Relaxin signaling through its G protein-coupled receptor (GPCR) RXFP1 results in ECM remodeling through regulation of collagen deposition, cell invasiveness, proliferation and overall tissue homeostasis. […] Recombinant human relaxin (rhRlx) is currently being tested in clinical trials as a protective agent in congestive heart failure, in treating severe preeclampsia, and as an anti-fibrotic agent in systemic sclerosis.
Upon relaxin binding RXFP1 activation leads to the activation of adenylate cyclase (AC) via Gs. cAMP will activate PKA, which phosphorylates many signaling proteins. Thus, detection of cAMP increase is an easy and reliable indication of relaxin receptor activation. To screen for agonists of the relaxin receptor, a HEK293T cell line stably transfected with RXFP1 was used. RXFP1 activation was assayed by changes in cAMP levels as detected with a time-resolved fluorescence energy transfer (TR-FRET) cAMP detection kit.
After the primary screen and rounds of SAR, a probe and analog were identified. It was previously shown that relaxin increases cell impedance in RXFP1 transfected cells. A cell line stably transfected with RXFP1 receptor HEK293-RXFP1 was used for cell impedance assay to confirm relaxin-like properties of the compounds.
NIH Chemical Genomics Center [NCGC]
NIH Molecular Libraries Probe Production Centers Network [MLPCN]
Assay Submitter (PI): Alexander Agoulnik
To equilibrate the plates, 100 microL of test media (DMEM, 1% FBS, 1x Pen/Strep) was added to each well of E Plate 16 (Roche Diagnostics, Indianapolis, IN) and the plate was incubated at room temperature for 30 minutes at which point baseline impedance was measures. Then 20,000 HEK293-RXFP1 cell or HEK293 cells (parental control cell line) were added per well in a volume of 100 microL test media and allowed to sediment at room temperature for 30 minutes. The plate was placed into xCELLigence RTCA DP Instrument in the CO2 incubator overnight to allow the cells to attach. Relaxin (10 ng/mL), vehicle, or compounds 500 nM were added to the wells and the cellular impedance was measured every 10-30 seconds for 1 hour.
On to `CCOc1ccccc1C(=O)Nc1ccccc1C(=O)Nc1cccc(C(F)(F)F)c1`, for which the impedance increase (% of relaxin) was 67% (active).
On to `CC(C)Oc1ccccc1C(=O)Nc1ccccc1C(=O)Nc1cccc(S(=O)(=O)C(F)(F)F)c1`, for which the impedance increase (% of relaxin) is 46.7% (active).
Next, `CCOc1ccccc1C(=O)Nc1ccccc1C(=O)Nc1cccc(S(=O)(=O)C(F)(F)F)c1`: 31.2% (active).
The result for `CCCCOc1ccccc1C(=O)Nc1ccccc1C(=O)Nc1cccc(S(=O)(=O)C(F)(F)F)c1` reads 39.5% (active).

(Values after PubChem BioAssay AID602291 (National Center for Advancing Translational Sciences (NCATS), 2012).)
